SNCA viab count: GF-AFC viability counterscreen for inhibitors of alpha-synuclein gene (SNCA) expression; Potency, µM (top dose mostly 57.1 µM), hits mostly cytotoxic; 150,000 tested, 0.12% active; HEK-293-SNCA-luc viability, GF-AFC fluorescence, 24 h; also: nearly all actives have a fitted effect of over 30% in size
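HEK-293-SNCA-luc cells (1500/well) plated 24 h, then exposed 24 h to a dilution series; GF-AFC added 30 min at 37C, fluorescence 405/540 nm; normalised to medium-only and DMSO wells, Hill fit.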
GPT2 inhibitor: Primary qHTS assay for inhibitors of Glutamate pyruvate transaminase 2 (GPT2); Recombinant GPT2, coupled pyruvate oxidase/HRP Amplex Red fluorescence; Potency, µM (top dose mostly 57.7 µM), actives largely listed as inhibitors; 100,000 tested, 0.25% active; Alanine aminotransferase 2 (Homo sapiens), Q8TD30; also: nearly all actives have a fitted effect of over 60% in size
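Fluorescence of coupled pyruvate oxidase/HRP/Amplex Red system (50uM Amplex, 30 min, dark) reports pyruvate formed by GPT2. Enzyme reaction: 10ng/uL GPT2, 2mM L-alanine, 250uM a-KG, 30 min room temperature, pH 7.5; 50uM AOA control.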
SNCA expr inhib: Primary qHTS assay for inhibitors of alpha-synuclein gene (SNCA) expression; HEK-293 SNCA-luciferase knock-in, luminescence, 24 h; Potency, µM (doses to about 57.2 µM), most hits filed as inhibitors; 140,000 tested, 0.17% active; also: nearly all actives have a fitted effect of over 45% in size
IP6K1 inh: Primary qHTS assay for small molecule inhibitors of Inositol hexaphosphate kinase 1 (IP6K1) | Inositol hexakisphosphate kinase 1 (Homo sapiens), Q92551 | IP6K1 kinase, ADP-Glo luminescence, 2 h; active compounds read low | activity change, % (series mostly up to about 58 µM) | 140,000 tested, 0.81% active; in the data active = activity change below about -25%
Target sequence (Q92551 whole entry, looked up): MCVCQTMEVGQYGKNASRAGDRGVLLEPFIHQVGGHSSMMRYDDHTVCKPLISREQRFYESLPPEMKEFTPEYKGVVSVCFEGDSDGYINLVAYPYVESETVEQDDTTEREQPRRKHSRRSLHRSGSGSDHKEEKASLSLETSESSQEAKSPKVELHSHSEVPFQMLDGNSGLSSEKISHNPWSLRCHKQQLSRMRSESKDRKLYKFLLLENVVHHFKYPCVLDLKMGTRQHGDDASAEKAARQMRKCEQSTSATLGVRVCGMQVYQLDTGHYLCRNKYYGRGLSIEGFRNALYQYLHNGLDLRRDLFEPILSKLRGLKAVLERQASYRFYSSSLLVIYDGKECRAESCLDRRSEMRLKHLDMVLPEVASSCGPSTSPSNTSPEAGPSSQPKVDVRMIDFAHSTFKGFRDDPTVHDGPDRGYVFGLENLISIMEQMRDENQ
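ADP-Glo luminescence measures ADP made by human IP6K1 during a 2 h RT reaction with ATP/IP6 (mix at 1.3 mM/130 uM); top library doses 57.5 and 19.1 uM final.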
Of the large screens only hits and unclear results are named; the others gave an inactive call; ! = not confirmed by another sample. The list is not random: actives were taken first. Their share in the collection is about 0.9%. Unless noted, calls follow the shape of the dose curve; as a rule, active = well fitted curve in the direction sought with a large enough effect; inconclusive = small, poorly fitted or top-dose-only effect, or another doubt; inactive = no such curve, though single readings can be large; an effect the other way counts as inactive or inconclusive.

C[C@@H]1CN(c2nc(-c3ccccc3)no2)CC[C@@]1(O)C1CCC1	SNCA expr inhib 14.1µM
CCOC(=O)c1ccc(NC(=O)CSc2ncc(S(=O)(=O)c3ccc(C)c(Cl)c3)c(=O)[nH]2)cc1	IP6K1 inh -49 (no result: GPT2 inhibitor)
C[C@H](C(=O)N1CCCC1)[C@@H]1CC[C@@]2(C)Cc3sc(-c4ccsc4)nc3[C@@H](C)[C@@H]2[C@H]1O	SNCA expr inhib 5.6µM
COc1ccc(-c2nc(S(=O)(=O)c3ccc(C)cc3)c(N3CCCCC3)o2)cc1	none (no result: GPT2 inhibitor)
O=C(NCc1ccc2c(c1)CCN2C(=O)c1ccc(F)cc1)c1c(F)cccc1F	none (no result: GPT2 inhibitor)
Cc1nn2c(c1-c1ccccc1[S+](C)(=O)[O-])N(CCC(C)C)CCC2	SNCA viab count inconclusive, SNCA expr inhib 3.16µM
CCCCN(C)C(=O)CSc1nc2ccccc2nc1Cc1ccc(C)cc1	SNCA viab count inconclusive, SNCA expr inhib 14µM (no result: GPT2 inhibitor)
CCOc1ccc(/C=C/c2nc3ccccc3n2S(=O)(=O)c2cccc(Cl)c2)cc1	IP6K1 inh -31.1 (no result: GPT2 inhibitor)
O=C(/C=C/c1ccc(O)c(O)c1)O[C@H]1[C@H](OC2CCCCC2O)O[C@H](CO)[C@@H](O)[C@@H]1O (some centres undefined)	GPT2 inhibitor 4.5µM (no result: SNCA expr inhib)
COc1ccc(C(=O)N2CCCN(c3ccc4nnc(-c5ccccc5)n4n3)CC2)cc1	none (no result: SNCA viab count, GPT2 inhibitor, SNCA expr inhib)
Cc1cc(O)c2c(c1)C(=O)c1cc(O)cc(O)c1C2=O	none (no result: IP6K1 inh)
CC(=O)c1ccc(N2CCN(c3ccc(NC(=O)c4ccc(F)cc4)cc3C(=O)O)CC2)cc1	none (no result: GPT2 inhibitor)
O=[N+]([O-])c1cc(-c2nc(-c3ccccc3)no2)ccc1N1CCCCC1	SNCA expr inhib 10µM (no result: GPT2 inhibitor)
O=C(NCc1cccs1)C1CCN(Cc2ccccc2-c2ccccc2F)CC1	none (no result: SNCA viab count, GPT2 inhibitor, SNCA expr inhib)
COc1cccc(N2C(=O)NC(=NC3CCCC3)C23CCCN(CC2CCCCC2)C3)c1 (centres undefined)	SNCA viab count inconclusive, SNCA expr inhib inconclusive
O=C(NC[C@H]1O[C@H](Cc2cc(-c3ccc(F)cc3)on2)CC[C@@H]1O)c1ccccc1F	none
COc1ccccc1N1CCN(S(=O)(=O)c2ccc(F)c(C(=O)Nc3ccc(Cl)cc3C(F)(F)F)c2)CC1	IP6K1 inh -34.0 (no result: GPT2 inhibitor)
Cc1nn(-c2ccccc2)c2c1C(C(C)C)N(C1CCN(C(=O)C3CC3)CC1)C2=O (centres undefined)	none (no result: SNCA viab count, GPT2 inhibitor, SNCA expr inhib)
COc1ccc(-c2nc3cc(C)ccn3c2NC(=O)c2ccc(C)c(C)c2)cc1	SNCA viab count inconclusive (no result: GPT2 inhibitor)
CC1=C[C@@H](CN2CCN(c3ncccn3)CC2)[C@H](C(C)C)C[C@H]1Cc1nnc(-c2ccccc2F)o1	SNCA viab count inconclusive, SNCA expr inhib inconclusive
O=c1cc(CN2CCOCC2)occ1OCCCCCSc1ccnc2cc(C(F)(F)F)ccc12	SNCA viab count 30µM!, GPT2 inhibitor inconclusive, SNCA expr inhib inconclusive
COc1ccc2[nH]c3c(c2c1)CCNC31CCN(C(=O)c2ccc(OC)nc2OC)CC1	none
CCN(c1ccccc1)S(=O)(=O)c1ccc(NC(=O)c2nc(S(C)(=O)=O)ncc2Cl)cc1	SNCA viab count 10µM, SNCA expr inhib inconclusive, IP6K1 inh -43 (no result: GPT2 inhibitor)
Cc1cccc(NC(=O)CN2C(=O)C(c3ccccc3)=NC23CCCC3)c1C	SNCA expr inhib 16µM
Cc1noc2c(Nc3ccc(N4CCOCC4)cc3)cc(-c3cccs3)nc12	SNCA viab count inconclusive, GPT2 inhibitor inconclusive, SNCA expr inhib inconclusive
CCC(C(=O)N1CCN(c2ccccc2)CC1)n1nc(C)n2c(cc3sccc32)c1=O (centres undefined)	none (no result: GPT2 inhibitor)
CCC(=O)C(=O)N1CCC2(CCCN(Cc3ccc(C(C)C)cc3)C2=O)C1 (centres undefined)	GPT2 inhibitor inconclusive
CC(C)CC(NC(=O)c1cnc2ccccc2c1)c1nnc2n1CCNCC2 (centres undefined)	none
Cc1cnc(Nc2ccc(N3CCN(C)CC3)cc2)nc1Nc1cccc(S(=O)(=O)NC(C)(C)C)c1	SNCA viab count inconclusive, GPT2 inhibitor 19.3µM (no result: IP6K1 inh)
O=C(c1ccncc1)N1CC2CCC(C1)N2Cc1ccc(-c2ccccc2)cc1	SNCA expr inhib inconclusive
CC(C)Nc1cc(-c2c[nH]c(C(=O)N[C@H](CO)c3cccc(Cl)c3)c2)c(Cl)cn1	SNCA expr inhib inconclusive
Cn1c(=O)oc2cc(S(=O)(=O)N3CCc4c(nc[nH]c4=O)C3)ccc21	none
COc1cc([C@H]2OC[C@]3(OC(C)=O)[C@@H](c4ccc(O[C@@H]5O[C@H](CO)[C@@H](O)[C@H](O)[C@H]5O)c(OC)c4)OC[C@H]23)ccc1O	none (no result: SNCA expr inhib)
COc1cc(CNCCc2ccccc2C)ccc1OCC(O)CN1CCOCC1 (centres undefined)	none
C[S+](=O)([O-])N1CCC(c2nnc3n2C(C(=O)NCc2ccccc2)CC3)CC1 (centres undefined)	none
CN1N=C(N)c2cn([C@@H]3O[C@H](COP(=O)(O)O)[C@@H](O)[C@@H]3O)c3ncnc1c23	SNCA viab count inconclusive, GPT2 inhibitor 14µM, SNCA expr inhib inconclusive (no result: IP6K1 inh)
Cc1nc2c(s1)C[C@]1(C)CCC([C@H](C)C(=O)N3CCOCC3)[C@H](O)[C@H]1[C@@H]2C (some centres undefined)	none
O=C(Nc1cc2ccc(O)cc2oc1=O)c1ccc(F)cc1	SNCA expr inhib 2µM (no result: GPT2 inhibitor)
COCCOc1nc(-c2ccc(Cl)c(Cl)c2)n(-c2ccc(NC(=O)CCl)cc2)n1	SNCA viab count 30µM!
CCS(=O)(=O)c1ncc(Cl)c(C(=O)Nc2ccc(S(=O)(=O)N(C)c3ccccc3)cc2)n1	SNCA viab count 10µM, SNCA expr inhib 2.8µM (no result: GPT2 inhibitor)
S=C(Nc1cccc2ccccc12)N[C@H]1CO[C@H]2[C@@H]1OC[C@H]2OCc1ccccc1	none
O=C(NCc1ccc(F)c(F)c1)c1ccc2nnc(-c3ccoc3)n2c1	SNCA expr inhib inconclusive
C[C@H](C(=O)NCCN1CCOCC1)C1CC[C@@]2(C)Cc3sc(-c4ccccc4)nc3[C@@H](C)[C@@H]2[C@H]1O (some centres undefined)	SNCA expr inhib 0.794µM
Cc1nn(C(=O)CCC(=O)N2CCC(Cc3nc(C4CCOCC4)no3)CC2)c2ccccc12	none
Cc1ccc(-c2cc(N3CCCN(C(=O)c4cccc(N(C)C)c4)CC3)n[nH]2)cc1C	SNCA viab count 17.8µM, GPT2 inhibitor inconclusive
Cc1nn(-c2ccc(F)cc2)c(Oc2ccccc2F)c1CCC(=O)N1CCCC1	none
COc1ccc2c(c1)c1c(c(=O)n(Cc3ccccc3)c(=O)n1Cc1ccccc1Cl)n2C	SNCA expr inhib 3.2µM (no result: GPT2 inhibitor)
Cc1noc(C)c1[S+](=O)([O-])NC1CCN(c2ccc3nnc(C)n3n2)CC1	none (no result: SNCA viab count, GPT2 inhibitor, SNCA expr inhib)
CNC(=O)c1c(F)cccc1Nc1nc(Nc2cc3c(cc2OC)CCN3C(=O)CN(C)C)nc2[nH]ccc12	GPT2 inhibitor inconclusive, SNCA expr inhib 14µM
